From PubChem BioAssay (EPA / NIEHS) come the findings set out here.

In general, AC50 refers to the concentration at which the activity in the assay is half-maximal.

Common to all, as to settings: mRNA level, 48 h; actives raise or lower the signal
Read-out in assay [1]: Glutamate-cysteine ligase catalytic (GCLC), GCLC (gene 2729)
Description: LTEA_HepaRG_GCLC: Life Technologies and Expression Analysis (LTEA) Assay for Glutamate-cysteine ligase catalytic (GCLC) using HepaRG (AID 2283498). A digest of the protocol: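 Read-out is GCLC transcript level by Fluidigm-based TaqMan qRT-PCR, normalized to three housekeeping genes and fitted in both directions relative to 0.5% DMSO. Human HepaRG cells received chemicals for 48 h, up to 100 uM.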

Read-out in assay [2]: growth arrest and DNA damage 45 (GADD45G), GADD45G (gene 10912)
Nature of the assay: LTEA_HepaRG_GADD45G: Life Technologies and Expression Analysis (LTEA) Assay for growth arrest and DNA damage 45 (GADD45G) using HepaRG (AID 2283499). The essentials:
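GADD45G transcript level by qRT-PCR (housekeeping-normalized: ACTB, GAPDH, POLR2A) after 48 h chemical treatment of a single HepaRG lot in serum-free induction medium; eight-point half-log series up to 100 uM in 0.5% DMSO, duplicates, up- or down-regulation scored.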

Read-out in assay [3]: Glutamate-cysteine ligase regulatory (GCLM), GCLM (gene 2730)
Nature of the assay: LTEA_HepaRG_GCLM: Life Technologies and Expression Analysis (LTEA) Assay for Glutamate-cysteine ligase regulatory (GCLM) using HepaRG (AID 2283500). The essentials: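 Differentiated HepaRG cells exposed 48 h in serum-free induction medium to eight half-log concentrations up to 100 uM (0.5% DMSO). GCLM mRNA by TaqMan qRT-PCR, normalized to ACTB, GAPDH and POLR2A; bidirectional fit versus DMSO.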

Read-out in assay [4]: Heat shock 70 kDa protein 1 (HSPA1A), gene 3303
Nature of the assay: LTEA_HepaRG_HSPA1A: Life Technologies and Expression Analysis (LTEA) Assay for Heat shock 70 kDa protein 1 (HSPA1A) using HepaRG (AID 2283502). A digest of the protocol: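 Human HepaRG cells in serum-free induction medium were exposed in duplicate for 48 h to 8 half-log concentrations, highest 100 uM, in 0.5% DMSO. HSPA1A mRNA read by TaqMan qRT-PCR, normalized to ACTB, GAPDH, POLR2A, fitted bidirectionally against DMSO.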

Read-out in assay [5]: Hypoxia-inducible factor 1-alpha (Homo sapiens) (UniProt Q16665)
Nature of the assay: LTEA_HepaRG_HIF1A: Life Technologies and Expression Analysis (LTEA) Assay for Hypoxia-inducible factor 1 (HIF1A) Trancription factor using HepaRG (AID 2283503). The essentials: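 Differentiated HepaRG cells in serum-free induction medium exposed 48 h, in duplicate, to 8-point half-log series from 100 uM in 0.5% DMSO. HIF1A mRNA measured by TaqMan qRT-PCR, normalized to ACTB/GAPDH/POLR2A, fitted bidirectionally versus DMSO.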

Read-out in assay [6]: 3-Hydroxy-3-Methylglutaryl-CoA Synthase 2 (HMGCS2), HMGCS2 (gene 3158)
Nature of the assay: LTEA_HepaRG_HMGCS2: Life Technologies and Expression Analysis (LTEA) Assay for 3-Hydroxy-3-Methylglutaryl-CoA Synthase 2 (HMGCS2) using HepaRG (AID 2283504). The essentials:
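Readout is HMGCS2 transcript by qRT-PCR, housekeeping-normalised (ACTB/GAPDH/POLR2A) and fitted bidirectionally against 0.5% DMSO. Differentiated HepaRG cells received chemicals 48 h, duplicate wells, eight half-log concentrations topping at 100 uM.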

Read-out in another assay: HGF (gene 3082)
Description: LTEA_HepaRG_HGF: Life Technologies and Expression Analysis (LTEA) Assay for Hepatocyte Growth Facto (HGF) using HepaRG (AID 2283505). A digest of the protocol: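 HGF transcript was quantified by TaqMan qRT-PCR against three housekeeping genes after 48 h treatment of HepaRG cells. Exposure ran in duplicate over eight half-log steps topping at 100 uM in 0.5% DMSO vehicle.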

Read-out in assay [7]: Insulin Like Growth Factor 1 (IGF1), IGF1 (gene 3479)
Nature of the assay: LTEA_HepaRG_IGF1: Life Technologies and Expression Analysis (LTEA) Assay for Insulin Like Growth Factor 1 (IGF1) using HepaRG (AID 2283506). A digest of the protocol:
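Differentiated HepaRG cells in serum-free induction medium, exposed 48 h in duplicate to 8 half-log concentrations up to 100 uM in 0.5% DMSO. IGF1 mRNA by Fluidigm qRT-PCR, normalised to ACTB, GAPDH and POLR2A.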

Read-out in assay [8]: Intercellular Adhesion Molecule 1 (ICAM1), ICAM1 (gene 3383)
Nature of the assay: LTEA_HepaRG_ICAM1: Life Technologies and Expression Analysis (LTEA) Assay for Intercellular Adhesion Molecule 1 (ICAM1) using HepaRG (AID 2283507). A digest of the protocol:
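ICAM1 transcript levels measured by qRT-PCR, normalized to three housekeeping genes (ACTB, GAPDH, POLR2A), after 48 h chemical exposure of HepaRG cells. Duplicate eight-point half-log series from 100 uM in 0.5% DMSO; gain or loss fitted against vehicle.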

Read-out in assay [9]: Insulin-like growth factor-binding protein 1 (IGFBP1), IGFBP1 (gene 3484)
Description: LTEA_HepaRG_IGFBP1: Life Technologies and Expression Analysis (LTEA) Assay for Insulin-like growth factor-binding protein 1 (IGFBP1) using HepaRG (AID 2283508). A digest of the protocol:
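Read-out is qRT-PCR transcript level normalized to three housekeeping genes, fitted in both directions against 0.5% DMSO. Differentiated HepaRG cells received eight half-log concentrations (top 100 uM) in duplicate for 48 h in serum-free induction medium.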

Read-out in assay [10]: Interleukin 6 (IL6), IL6 (gene 3569)
Nature of the assay: LTEA_HepaRG_IL6: Life Technologies and Expression Analysis (LTEA) Assay for Interleukin 6 (IL6) using HepaRG (AID 2283509). A digest of the protocol: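 HepaRG, ~100,000 cells/well, 48 h pre-culture; serum-free induction medium; cmpd 8-pt half-log from 100 uM, 0.5% DMSO, duplicate, 48 h. Lysis in RLT, TaqMan qRT-PCR; gain or loss vs DMSO.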

Read-out in assay [11]: Interleukin 6 Receptor (IL6R), IL6R (gene 3570)
Description: LTEA_HepaRG_IL6R: Life Technologies and Expression Analysis (LTEA) Assay for Interleukin 6 Receptor (IL6R) using HepaRG (AID 2283510). A digest of the protocol: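 Differentiated HepaRG cells, plated 48 h, then exposed in duplicate for 48 h in serum-free induction medium to 8 half-log concentrations (top 100 uM, 0.5% DMSO). IL6R mRNA measured by TaqMan qRT-PCR, normalized to ACTB/GAPDH/POLR2A; bidirectional fit vs DMSO.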

Read-out in assay [12]: Potassium channel subfamily K member 1 (KCNK1), KCNK1 (gene 3775)
Nature of the assay: LTEA_HepaRG_KCNK1: Life Technologies and Expression Analysis (LTEA) Assay for Potassium channel subfamily K member 1 (KCNK1) using HepaRG (AID 2283511). A digest of the protocol:
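Gain or loss of KCNK1 mRNA is the read-out, quantified by qRT-PCR against three housekeeping genes after 48 h chemical treatment of human HepaRG liver cells. Concentrations ran from 100 uM downward in half-log steps, vehicle 0.5% DMSO.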

Read-out in assay [13]: JUN Transcription Factor, JUN (gene 3725)
Nature of the assay: LTEA_HepaRG_JUN: Life Technologies and Expression Analysis (LTEA) Assay for JUN Transcription Factor using HepaRG (AID 2283513). The essentials:
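HepaRG cells, 48 h post-plating, exposed 48 h in serum-free induction medium to 8-point half-log series (top 100 uM, 0.5% DMSO), duplicate; mRNA by qRT-PCR (TaqMan, Fluidigm), normalized to ACTB/GAPDH/POLR2A; bidirectional fit vs DMSO.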

Read-out in assay [14]: Lipase C (LIPC), LIPC (gene 3990)
Description: LTEA_HepaRG_LIPC: Life Technologies and Expression Analysis (LTEA) Assay for Lipase C (LIPC) using HepaRG (AID 2283514). A digest of the protocol: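 Read-out is LIPC transcript level by TaqMan qRT-PCR, normalized to three housekeeping genes, after 48 h chemical treatment of human HepaRG liver cells. Curves span eight concentrations topping at 100 uM; activity in either direction scored relative to 0.5% DMSO.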

Read-out in assay [15]: Lipoprotein lipase (LPL), LPL (gene 4023)
Description: LTEA_HepaRG_LPL: Life Technologies and Expression Analysis (LTEA) Assay for Lipoprotein lipase (LPL) using HepaRG (AID 2283515). A digest of the protocol: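 Read-out is LPL transcript level by qRT-PCR, normalized to three housekeeping genes and fitted bidirectionally against the DMSO control. Human HepaRG cells received chemicals for 48 h at up to 100 uM.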

Read-out in assay [16]: MicroRNA 122 (MIR122), gene 406906
Description: LTEA_HepaRG_MIR122: Life Technologies and Expression Analysis (LTEA) Assay for MicroRNA 122 (MIR122) using HepaRG (AID 2283516). Further: the transcript read is the microRNA miR-122. A digest of the protocol: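 Differentiated human HepaRG cells in serum-free induction medium exposed 48 h to 8 half-log concentrations from 100 uM in 0.5% DMSO, duplicate. MIR122 quantified by Fluidigm TaqMan qRT-PCR, normalised to ACTB, GAPDH, POLR2A; fold change fitted bidirectionally versus DMSO.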

Read-out in assay [17]: matrix metalloproteinase-10 (MMP10), MMP10 (gene 4319)
Nature of the assay: LTEA_HepaRG_MMP10: Life Technologies and Expression Analysis (LTEA) Assay for matrix metalloproteinase-10 (MMP10) using HepaRG (AID 2283517). The essentials: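 Gain or loss of MMP10 mRNA is fitted relative to the 0.5% DMSO vehicle. The human hepatic line HepaRG receives a 48-hour serum-free exposure, in duplicate, with a maximum concentration of 100 uM.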

The source made the active and inactive calls. How the source made its calls: active means hit-call score of the fitted dose curve at least 0.9, where 1 is the maximum; inactive means score below 0.9.

Chain of Hypoxia-inducible factor 1-alpha (Homo sapiens) (Q16665 whole entry, looked up): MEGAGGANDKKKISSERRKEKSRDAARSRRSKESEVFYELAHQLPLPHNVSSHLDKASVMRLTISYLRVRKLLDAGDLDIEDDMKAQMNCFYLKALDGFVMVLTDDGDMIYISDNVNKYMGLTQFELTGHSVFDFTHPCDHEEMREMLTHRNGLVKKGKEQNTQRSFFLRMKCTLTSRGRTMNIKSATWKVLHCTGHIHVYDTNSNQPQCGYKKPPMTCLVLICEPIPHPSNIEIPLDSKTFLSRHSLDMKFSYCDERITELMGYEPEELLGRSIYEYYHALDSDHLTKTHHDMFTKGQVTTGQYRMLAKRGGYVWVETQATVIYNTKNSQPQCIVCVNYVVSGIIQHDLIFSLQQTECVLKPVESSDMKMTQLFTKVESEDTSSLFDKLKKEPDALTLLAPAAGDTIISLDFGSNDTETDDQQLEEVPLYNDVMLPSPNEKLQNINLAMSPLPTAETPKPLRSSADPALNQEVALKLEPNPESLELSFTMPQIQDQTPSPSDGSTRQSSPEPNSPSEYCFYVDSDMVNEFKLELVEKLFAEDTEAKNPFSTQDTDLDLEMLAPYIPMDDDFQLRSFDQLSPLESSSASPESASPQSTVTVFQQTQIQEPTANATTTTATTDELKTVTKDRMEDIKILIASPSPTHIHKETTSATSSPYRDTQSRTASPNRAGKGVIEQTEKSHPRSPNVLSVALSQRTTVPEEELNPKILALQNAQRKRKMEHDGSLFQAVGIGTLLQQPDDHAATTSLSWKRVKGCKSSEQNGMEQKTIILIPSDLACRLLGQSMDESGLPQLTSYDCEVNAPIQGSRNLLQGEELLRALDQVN

With `O=C(NO)C1(NS(=O)(=O)c2ccc(Oc3ccc(F)cc3)cc2)CCOCC1`, the molecule was classed as inactive (in [1]; in [3]; in [4]; in [5]; with HGF (gene 3082); in [8]). In addition, the call in assay [9], in assay [10], in [11], in [12], in [13] and in assay [14] was inactive. For the same molecule, the molecule was classed as inactive in [16]. The half-maximal activity concentration (AC50) in assay [2] is 72.6 µM (active); in [6] it was 83.3 µM (active); in assay [7] it was 50 µM (active); in assay [15], 76.6 µM (active).
Regarding `OC[C@H]1O[C@@H]2O[C@H]3[C@H](O)[C@@H](O)[C@@H](O[C@H]4[C@H](O)[C@@H](O)[C@@H](O[C@H]5[C@H](O)[C@@H](O)[C@@H](O[C@H]6[C@H](O)[C@@H](O)[C@@H](O[C@H]7[C@H](O)[C@@H](O)[C@@H](O[C@H]1[C@H](O)[C@H]2O)O[C@@H]7CO)O[C@@H]6CO)O[C@@H]5CO)O[C@@H]4CO)O[C@@H]3CO`, the molecule was classed as inactive in [1], in [2], in assay [3], in [4], in assay [5] and in [6]. The outcome (in the assay with HGF (gene 3082); in assay [7]; in assay [8]; in assay [9]; in [10]; in [12]) was inactive. In addition, the molecule was called inactive in [13], in [14], in [15] and in assay [16].
Turning to `CCCCCCCC/C=C\CCCCCCCC(=O)OC[C@@H](O)[C@H]1OC[C@H](O)[C@H]1O`, the molecule was called inactive in assay [1], in assay [2], in assay [3], in assay [4], in [5] and in assay [6]. Further, the call (with HGF (gene 3082); in assay [7]; in assay [8]; in assay [9]; in assay [10]; in assay [12]) was inactive. The molecule was classed as inactive in assay [13], in assay [14], in assay [15] and in assay [16].
For `Cc1nccn1-c1ccc(Sc2cccc(C3(C(N)=O)CCOCC3)c2)cc1`, the molecule was classed as inactive in assay [1], in [4], in assay [5], in assay [10] and in assay [12]. Moreover, the AC50 in assay [2] was 4.69 µM (active); in [3], 7.4 µM (active); in assay [6], 11 µM (active); in the assay with HGF (gene 3082), 20.6 µM (active); in [7], 7.82 µM (active); in [8] it was 10.7 µM (active). For the same molecule, the concentration at half-maximal activity (AC50) in [9] was 9.01 µM (active); in [13] it was 19.4 µM (active); in [14], 12.2 µM (active); in assay [15] it was 0.913 µM (active); in assay [16], 15.1 µM (active); in [17] it was 17.6 µM (active).
